Assay [1] is described as follows: ATG_E_Box_CIS: Attagene CIS-FACTORIAL HepG2 Assay for human Enhancer Box (E-box) (AID 2282936). Particulars: HepG2 E-box cis-reporter transcription, actives raise or lower the signal. Put shortly: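 DMSO served as negative control and baseline for bidirectional fitting. Human hepatoma HepG2 cells, transiently transfected with cis-reporter constructs, were dosed 24 h; reporter mRNA read by RT-PCR and capillary electrophoresis.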

A short description of assay [2]: ATG_M_61_CIS: Attagene CIS-FACTORIAL HepG2 Assay for M61 Transcription Factor (Internal Marker) (AID 2282937). Particulars: HepG2 Attagene CIS-FACTORIAL M61 internal marker reporter; actives raise or lower the signal. Put shortly: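 Background-control endpoint: HepG2 cells with cis-regulated reporter constructs, 24 h exposure, reporter mRNA detected via fluorescent primer extension and capillary electrophoresis; values from bidirectional fitting with DMSO baseline.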

Assay [3] in a line: ATG_EGR_CIS: Attagene CIS-FACTORIAL HepG2 Assay for human Early Growth Response 1 (EGR1) (AID 2282938). The note with it: HepG2 Attagene CIS-FACTORIAL EGR reporter mRNA; actives raise or lower the signal. Put shortly: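 Endpoint derived by bidirectional fitting versus DMSO vehicle. Method: cis-promoter reporter units transfected into HepG2, 24 h dosing, RNA isolation, RT-PCR with 6-FAM primer extension and HpaI digestion, then capillary electrophoresis fluorescence detection.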

Assay [4] can be described thus: ATG_M_19_CIS: Attagene CIS-FACTORIAL HepG2 Assay for M19 Transcription Factor (Internal Marker) (AID 2282939). Particulars: HepG2 Attagene CIS-FACTORIAL M19 internal marker reporter; actives raise or lower the signal. In outline: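 HepG2 cells transiently transfected with cis-regulated multiplexed reporter units, dosed 24 h. Reporter mRNA quantified by RT-PCR and capillary electrophoresis; internal background marker fitted bidirectionally versus DMSO.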

Assay [5] in a line: ATG_ERE_CIS: Attagene CIS-FACTORIAL HepG2 Assay for Estrogen Response Element (ERE) (AID 2282940). Particulars: HepG2 ERE cis-reporter, Attagene RNA transcript; actives raise or lower the signal. Put shortly: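 HepG2 cells transiently transfected with multiplexed cis-element reporter units, measuring endogenous transcription factor activity; ERE reporter mRNA quantified after 24 h exposure by RT-PCR, fluorescent labelling, HpaI digestion and capillary electrophoresis. Bidirectional change versus DMSO.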

A short description of assay [6]: ATG_Ets_CIS: Attagene CIS-FACTORIAL HepG2 Assay for human Erythroblast Transformation Specific (ETS) (AID 2282941). The note with it: HepG2 ETS cis-reporter transcription, actives raise or lower the signal. In outline:
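After transient cis-reporter transfection, HepG2 cells receive test chemical for 24 h. Reporter mRNA levels, measured by RT-PCR and capillary electrophoresis fluorescence, are analysed bidirectionally relative to the DMSO baseline.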

In assay [7] the target is Hepatocyte nuclear factor 3-beta (Homo sapiens) (UniProt Q9Y261). Briefly: ATG_FoxA2_CIS: Attagene CIS-FACTORIAL HepG2 Assay for human Forkhead box A2 (FOXA2) (AID 2282942). Particulars: HepG2 cis-reporter transcription factor activity, 24 h; actives raise or lower the signal. In outline:
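Measured: reporter mRNA induction or loss in HepG2 transiently carrying multiple cis-regulated reporter units, 24 h after dosing. Quantified by RT-PCR plus capillary electrophoresis, normalised to DMSO.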

Assay [8] in a line: ATG_FoxO_CIS: Attagene CIS-FACTORIAL HepG2 Assay for human Forkhead box O (FoxO) (AID 2282943). Particulars: HepG2 Attagene cis-reporter, FoxO element, mRNA; actives raise or lower the signal. In outline:
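Endogenous transcription factor activity read from multiplexed cis-promoter reporter transcripts in transiently transfected HepG2, 24 h after dosing. Reporter RNA measured via RT-PCR plus capillary electrophoresis of FAM-labeled products; gain or loss relative to DMSO.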

The nature of assay [9]: ATG_GATA_CIS: Attagene CIS-FACTORIAL HepG2 Assay for human GATA Binding Protein (AID 2282944). Particulars: HepG2 GATA cis-element reporter, Attagene multiplex mRNA; actives raise or lower the signal. Put shortly:
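HepG2 cells transiently transfected with multiplexed cis-element reporter units measure endogenous GATA activity; after 24 h compound exposure, reporter mRNA quantified by RT-PCR and capillary electrophoresis. Changes fitted in both directions vs DMSO.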

Assay [10] in a line: ATG_GLI_CIS: Attagene CIS-FACTORIAL HepG2 Assay for human Zinc Finger Protein GLI1 (AID 2282945). Particulars: HepG2, Attagene cis-factorial reporter mRNA, GLI element; actives raise or lower the signal. Put shortly: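 Bidirectional curve fits relative to DMSO, using reporter mRNA levels from RT-PCR plus capillary electrophoresis. Cells were HepG2 transiently carrying cis-regulated reporter constructs, harvested 24 h after dosing.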

Assay [11] in a line: ATG_GRE_CIS: Attagene CIS-FACTORIAL HepG2 Assay for human Glucocorticoid Response Elements (GRE) (AID 2282947). Particulars: HepG2 GRE cis-reporter, Attagene multiplex mRNA; actives raise or lower the signal. In outline: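 Assay uses human hepatoma HepG2 cells transfected with cis-promoter reporter units, exposed 24 h. mRNA from reporters detected by RT-PCR plus capillary electrophoresis; DMSO serves as negative control and baseline.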

Assay [12] can be described thus: ATG_ISRE_CIS: Attagene CIS-FACTORIAL HepG2 Assay for human Interferon Regulatory Factor 1 (IRF1) binding to an Interferon-Stimulated Response Element (ISRE) (AID 2282948). The note with it: HepG2 ISRE cis-reporter (Attagene), mRNA transcription readout; actives raise or lower the signal. In outline:
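Quantitation relies on labelled RT-PCR fragments separated by capillary electrophoresis. Human HepG2 cells bearing cis-promoter reporter constructs were treated 24 h; DMSO served as baseline for bidirectional fitting.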

Assay [13] is described as follows: ATG_M_32_CIS: Attagene CIS-FACTORIAL HepG2 Assay for M32 Transcription Factor (Internal Marker) (AID 2282949).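 Note: background control marker of the multiplexed CIS panel rather than a real target.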 Particulars: HepG2 Attagene cis-factorial M32 reporter, mRNA; actives raise or lower the signal. Put shortly:
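Following 24 h chemical exposure of HepG2 cells transiently expressing cis-promoter reporter constructs, reporter transcript levels were determined by RT-PCR with fluorescent labelling and capillary electrophoresis, then fitted bidirectionally against DMSO.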

Assay [14] can be described thus: ATG_M_06_CIS: Attagene CIS-FACTORIAL HepG2 Assay for M06 Transcription Factor (Internal Marker) (AID 2282950). Particulars: HepG2 Attagene CIS-FACTORIAL M06 internal marker reporter; actives raise or lower the signal. Put shortly: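 Internal background marker within multiplexed cis-reporter HepG2 system. Cells transiently transfected, dosed 24 h; reporter mRNA measured by RT-PCR, HpaI digestion and capillary electrophoresis. Bidirectional fit relative to DMSO.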

The target of assay [15] is Hypoxia-inducible factor 1-alpha (Homo sapiens) (UniProt Q16665). The assay can be described thus: ATG_HIF1a_CIS: Attagene CIS-FACTORIAL HepG2 Assay for human Hypoxia Inducible Factor 1 (HIF1A) (AID 2282951). The note with it: HepG2 Attagene cis-factorial HIF1a reporter transcription; actives raise or lower the signal. In outline: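 Dosed 24 h, transfected HepG2 cells yielded total RNA whose reporter transcripts were RT-PCR-amplified and sized by capillary electrophoresis using fluorescent labelling; DMSO defined baseline, with gain and loss of signal both fitted.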
Sequence of Hypoxia-inducible factor 1-alpha (Homo sapiens) (Q16665 whole entry, looked up): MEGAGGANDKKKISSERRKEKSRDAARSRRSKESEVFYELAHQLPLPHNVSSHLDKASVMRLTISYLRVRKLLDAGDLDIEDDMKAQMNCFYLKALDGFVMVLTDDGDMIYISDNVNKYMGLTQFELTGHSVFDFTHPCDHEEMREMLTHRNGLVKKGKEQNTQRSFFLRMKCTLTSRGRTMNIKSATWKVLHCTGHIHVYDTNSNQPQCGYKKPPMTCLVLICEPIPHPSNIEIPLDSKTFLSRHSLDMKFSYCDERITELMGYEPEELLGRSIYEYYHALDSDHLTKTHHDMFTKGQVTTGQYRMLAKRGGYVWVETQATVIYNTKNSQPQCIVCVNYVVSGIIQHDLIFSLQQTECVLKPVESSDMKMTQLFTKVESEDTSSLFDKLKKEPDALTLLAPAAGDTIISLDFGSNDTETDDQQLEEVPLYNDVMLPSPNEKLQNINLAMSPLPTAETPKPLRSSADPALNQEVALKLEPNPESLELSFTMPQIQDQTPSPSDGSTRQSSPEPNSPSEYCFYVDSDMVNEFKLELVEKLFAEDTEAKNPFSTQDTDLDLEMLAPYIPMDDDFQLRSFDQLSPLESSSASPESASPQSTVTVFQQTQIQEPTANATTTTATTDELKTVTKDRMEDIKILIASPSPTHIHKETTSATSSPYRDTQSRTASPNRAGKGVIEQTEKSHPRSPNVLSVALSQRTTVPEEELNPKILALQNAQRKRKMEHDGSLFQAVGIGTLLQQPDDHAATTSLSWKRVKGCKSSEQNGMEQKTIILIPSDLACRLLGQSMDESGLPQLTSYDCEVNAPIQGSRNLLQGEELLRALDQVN

Assay [16] addresses Hepatocyte nuclear factor 6 (Homo sapiens) (UniProt Q9UBC0). The assay can be described thus: ATG_HNF6_CIS: Attagene CIS-FACTORIAL HepG2 Assay for human Hepatocyte Nuclear Factor 6 (HNF6) (AID 2282952). The note with it: HepG2 Attagene cis-factorial HNF6 reporter transcription; actives raise or lower the signal. Put shortly:
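Transiently transfected HepG2 cells expressing cis-regulated reporter transcription units were exposed to chemical for 24 h in a 24-well format. Reporter transcript abundance was determined by fluorescence capillary electrophoresis.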

Assay [17] has as its target Heat shock factor protein 1 (Homo sapiens) (UniProt Q00613). The assay can be described thus: ATG_HSE_CIS: Attagene CIS-FACTORIAL HepG2 Assay for human Heat Shock Transcription Factor 1 (HSE) (AID 2282953). The note with it: HepG2 HSE cis-reporter, Attagene RNA transcription; actives raise or lower the signal. In outline:
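HepG2 cells transfected with cis-promoter reporter units sensing endogenous transcription factor activity; reporter mRNA quantified 24 h post-dose by RT-PCR and capillary electrophoresis of 6-FAM-labelled products. Bidirectional fitting against DMSO.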

Assay [18] in a line: ATG_MRE_CIS: Attagene CIS-FACTORIAL HepG2 Assay for human Metal Responsive Element (MRE) (AID 2282954). The note with it: HepG2 MRE cis-reporter transcription, Attagene multiplex; actives raise or lower the signal. Put shortly:
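After a 24 h chemical exposure, transiently transfected HepG2 cells yield RNA whose reporter sequences are amplified, FAM-labelled and sized by capillary electrophoresis. Curves are fitted bidirectionally relative to DMSO.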

A short description of assay [19]: ATG_PBREM_CIS: Attagene CIS-FACTORIAL HepG2 Assay for human Phenobarbital-responsive Enhancer Module (PBREM) (AID 2282955). Particulars: HepG2 PBREM cis-reporter, Attagene multiplexed transcription; actives raise or lower the signal. Put shortly: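 Transfected liver-derived HepG2 cells exposed 24 h; PBREM reporter transcript quantified via RT-PCR and capillary electrophoresis, with activity in either direction referenced to DMSO.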

Calls of active or inactive are those of the source. Rule for the calls: active = hit-call score of the fitted dose curve at least 0.9, where 1 is the maximum; inactive = score below 0.9.

Sequence of Hepatocyte nuclear factor 6 (Homo sapiens) (Q9UBC0 whole entry, looked up): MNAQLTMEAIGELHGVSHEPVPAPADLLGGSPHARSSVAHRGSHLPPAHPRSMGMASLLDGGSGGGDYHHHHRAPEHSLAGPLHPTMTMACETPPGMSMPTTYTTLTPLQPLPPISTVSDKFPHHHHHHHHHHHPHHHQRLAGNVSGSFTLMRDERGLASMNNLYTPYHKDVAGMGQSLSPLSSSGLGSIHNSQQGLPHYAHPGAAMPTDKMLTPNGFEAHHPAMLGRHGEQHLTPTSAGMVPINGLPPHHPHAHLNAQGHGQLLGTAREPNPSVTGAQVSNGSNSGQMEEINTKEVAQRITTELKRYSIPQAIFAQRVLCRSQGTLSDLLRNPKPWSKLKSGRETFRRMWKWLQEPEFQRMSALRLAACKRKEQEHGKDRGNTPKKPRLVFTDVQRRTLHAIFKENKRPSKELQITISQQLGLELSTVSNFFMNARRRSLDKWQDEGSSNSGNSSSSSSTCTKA
Sequence of Hepatocyte nuclear factor 3-beta (Homo sapiens) (Q9Y261 whole entry, looked up): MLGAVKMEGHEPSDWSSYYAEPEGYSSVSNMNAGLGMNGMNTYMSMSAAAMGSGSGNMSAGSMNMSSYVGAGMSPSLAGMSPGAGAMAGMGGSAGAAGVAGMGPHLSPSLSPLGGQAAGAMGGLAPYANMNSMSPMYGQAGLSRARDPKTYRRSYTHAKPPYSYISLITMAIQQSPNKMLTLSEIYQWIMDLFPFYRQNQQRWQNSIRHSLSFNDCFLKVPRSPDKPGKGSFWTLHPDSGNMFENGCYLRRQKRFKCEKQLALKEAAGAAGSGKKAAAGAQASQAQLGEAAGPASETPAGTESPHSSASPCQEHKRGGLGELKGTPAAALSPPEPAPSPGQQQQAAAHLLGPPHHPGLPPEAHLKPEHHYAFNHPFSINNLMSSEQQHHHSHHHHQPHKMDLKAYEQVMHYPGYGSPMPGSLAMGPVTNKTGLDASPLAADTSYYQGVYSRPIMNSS
Sequence of Heat shock factor protein 1 (Homo sapiens) (Q00613 whole entry, looked up): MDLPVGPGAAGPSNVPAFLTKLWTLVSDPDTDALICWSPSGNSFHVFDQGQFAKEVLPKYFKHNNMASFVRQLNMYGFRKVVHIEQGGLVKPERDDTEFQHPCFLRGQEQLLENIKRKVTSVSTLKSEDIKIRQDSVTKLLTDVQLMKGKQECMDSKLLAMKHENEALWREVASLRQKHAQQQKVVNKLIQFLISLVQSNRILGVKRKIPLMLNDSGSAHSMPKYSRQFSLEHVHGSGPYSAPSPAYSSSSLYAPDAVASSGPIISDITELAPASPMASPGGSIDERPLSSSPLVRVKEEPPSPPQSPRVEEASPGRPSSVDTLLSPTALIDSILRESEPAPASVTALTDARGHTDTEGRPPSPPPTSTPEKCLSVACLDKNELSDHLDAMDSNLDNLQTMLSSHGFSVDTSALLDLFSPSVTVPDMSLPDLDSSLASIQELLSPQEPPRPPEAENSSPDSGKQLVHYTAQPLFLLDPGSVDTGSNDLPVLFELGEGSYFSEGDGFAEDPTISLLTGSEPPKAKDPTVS

With `CC1OC1C1CCC2(C)OC2C1` (stereo not drawn), the result in assay [1], in assay [2], in assay [3], in [4], in [5] and in assay [6] was inactive. Also, the result in assay [7], in [8], in assay [9], in assay [10], in assay [11] and in [12] was inactive. Also, the compound was called inactive in [13], in [14], in assay [15], in [16], in [17] and in [18]. For the same compound, in assay [19], the result was inactive.

With `C=C[Si](OC(C)=O)(OC(C)=O)OC(C)=O`, the outcome in assay [1], in assay [2], in assay [3], in [4], in assay [5] and in [6] was inactive. Besides, the outcome in assay [7], in assay [8], in [9], in assay [10], in assay [11] and in assay [12] was inactive. The compound was called inactive in assay [13], in [14], in assay [15], in assay [16], in assay [17] and in assay [18]. In addition, in assay [19], the result was inactive.

As for `CC(C)(C)C1CCCCC1=O` (stereo not drawn), the result in assay [1], in [2], in assay [3], in [4], in assay [5] and in assay [6] was inactive. Also, the outcome in assay [7], in assay [8], in [9], in [10], in assay [11] and in assay [12] was inactive. The compound was classed as inactive in [13], in assay [14], in [15], in assay [16], in assay [17] and in assay [18]. Also, in [19], the result was inactive.

For orientation: AC50 means the midpoint of the concentration-response curve, whichever way the signal moves. With `C=C(C)[C@@H]1CCC2=CCC[C@@H](C)[C@]2(C)C1`, the outcome in assay [1], in assay [2], in [3], in assay [4], in assay [6] and in assay [7] was inactive. Moreover, the compound was called inactive in [8], in assay [9], in assay [10], in [11], in assay [12] and in assay [13]. In addition, the outcome in assay [14], in assay [15], in [16], in [17] and in assay [19] was inactive. For the same compound, the AC50 in assay [5] is 57.2 µM (active); in assay [18], 155 µM (active).

As for `CCCCC(CC)COCC1CO1` (stereo not drawn), the result in assay [1], in assay [2], in [3], in [4], in assay [5] and in assay [6] was inactive. Also, the outcome in assay [7], in [8], in [9], in assay [10], in assay [11] and in assay [12] was inactive. Also, the outcome in [13], in assay [14], in assay [15], in assay [16], in [17] and in [18] was inactive. The result in assay [19] was inactive.

With `COc1ccc(NC(C)=O)cc1N`, the outcome in assay [1], in assay [2], in assay [3], in assay [4], in assay [5] and in assay [6] was inactive. Further, the outcome in assay [7], in assay [8], in [9], in [10], in [11] and in assay [12] was inactive. Further, the outcome in assay [13], in assay [14], in assay [15], in assay [16], in assay [17] and in [18] was inactive. Further, the result in assay [19] was inactive.

In the case of `SCCc1cnccn1`, the result in assay [1], in assay [2], in assay [3], in assay [4], in assay [5] and in [6] was inactive. In addition, the outcome in assay [7], in assay [8], in assay [9], in assay [10], in assay [11] and in assay [13] was inactive. Besides, the result in [14], in assay [15], in assay [16], in assay [17], in assay [18] and in assay [19] was inactive. The AC50 in assay [12] was 43.3 µM (active).

Values taken from PubChem BioAssay (EPA / NIEHS).
